Source: PubChem BioAssay (NCATS)
Results filed as inconclusive are left out. Entries that show only a call come without a potency. Unmarked numbers belong to inactive results. Active and inactive are the calls of the source. Calls follow the shape of the dose curve; as a rule, active = well fitted curve in the direction sought with a large enough effect; inconclusive = small, poorly fitted or top-dose-only effect, or another doubt; inactive = no such curve, though single readings can be large; an effect the other way counts as inactive or inconclusive. Where a SMILES comes first, the peptide text is derived from it. [ ]: non-standard residue; d: D form.

How the values were obtained:
[1] = P-glycoprotein substrates identified in KB-3-1 adenocarcinoma cell line, qHTS therapeutic library screen (AID 1346986); details: KB-3-1 parental cells viability, CellTiter-Glo, 72 h; series mostly up to 44.5 µM; also: nearly all actives have a fitted effect of over 60% in size;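 also: potency is for cytotoxicity meaning loss of cell viability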
In short: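 72 h cell-killing screen, 500 cells/well, CellTiter-Glo luminescence. Paired lines KB-3-1/KB-8-5-11; P-gp dependence checked by tariquidar co-treatment and HEK-293 MDR-19 versus empty-vector cells.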

[2] = P-glycoprotein substrates identified in KB-8-5-11 adenocarcinoma cell line, qHTS therapeutic library screen (AID 1346987); details: KB-8-5-11 (P-gp overexpressing) viability, CellTiter-Glo, 72 h; series mostly up to 44.5 µM; also: nearly all actives have a fitted effect of over 65% in size
In short: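 Luminescence from CellTiter-Glo, read 5 min after addition, quantified survival of KB-8-5-11 (P-gp-overexpressing) cells exposed to compounds for 72 h. AC50 was derived from concentration-response curves.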
Potency is read from the fitted curve at half-maximal effect.

CO[C@@H]1CC[C@H](OC[C@]2(COC(=O)c3ccc(C)[nH]3)[C@H](OC(C)=O)CC[C@@]3(C)[C@@H]4CC=C(C)[C@@H](C5=C(O)C(=O)OC5O)[C@]4(C)CC[C@@H]32)O[C@H]1C (some centres undefined)
Potency [1]: inactive | Potency [2]: inactive

CC(C(=O)O)C1CCC2(C)C3C(=O)C=C4C(CCC(=O)C4(C)C)C3(C)CCC12C (centres undefined)
Potency [1]: inactive | Potency [2]: inactive

C[C@H]1CN(C[C@H](Cc2ccccc2)C(=O)NCC(=O)O)CC[C@@]1(C)c1cccc(O)c1
Potency [1]: inactive | Potency [2]: inactive

COC(=O)C1=COC(OC2OC(CO)C(O)C(O)C2O)C2C1CC(OC(=O)C(O)CC(=O)O)C2C (centres undefined)
Potency [1]: inactive | Potency [2]: inactive

OCCc1ccc(O[C@@H]2O[C@H](CO)[C@@H](O)[C@H](O)[C@H]2O)c(O)c1
Potency [1]: inactive | Potency [2]: inactive

CC1(C)C(=O)C(C)(C)c2cc(C(=O)Nc3ccc(C(=O)O)cc3)ccc21
Potency [1]: inactive | Potency [2]: inactive

CCC1CC2C(C)=CC3CCCCC3C2(C)C2(OC(=O)C(C)(O)OC2=O)O1 (centres undefined)
Potency [1]: inactive | Potency [2]: inactive

O=C(/C=C/c1ccc(O)cc1)O[C@H]1[C@@H]2C=CO[C@@H](O[C@@H]3O[C@H](CO)[C@@H](O)[C@H](O)[C@H]3O)[C@@H]2[C@@]2(CO)O[C@@H]12
Potency [1]: inactive | Potency [2]: inactive

CCC(=O)NS(=O)(=O)c1ccc(-c2c(-c3ccccc3)noc2C)cc1
Potency [1]: inactive | Potency [2]: inactive

CC(=O)N[C@H](Cc1ccc(O)cc1)C(=O)N[C@H](CCCN=C(N)N)C(=O)N[C@H](Cc1ccccc1)C(N)=O (Ac-[dY]-[dR]-[dF]-NH2)
Potency [1]: inactive | Potency [2]: inactive

CCC(C)(O)C(O)C(=O)OCc1ccc(O[C@@H]2O[C@H](CO)[C@@H](O)[C@H](O)[C@H]2O)cc1 (some centres undefined)
Potency [1]: inactive | Potency [2]: inactive

C=C1C(O[C@@H]2O[C@H](CO)[C@@H](O)[C@H](O)[C@@H]2O)CC2C(C)(C)C(O)CCC2(C)C1CC/C(C)=C\CO (some centres undefined)
Potency [1]: inactive | Potency [2]: inactive

CC(/C=C/C1(O)C(C)(C)CC(O)CC1(C)O)OC1OC(CO)C(O)C(O)C1O (centres undefined)
Potency [1]: inactive | Potency [2]: inactive

Cc1cc(O)cc(Oc2cc(C)c(C(=O)O)c(O)c2)c1
Potency [1]: inactive | Potency [2]: inactive

CC1(C)CC2C(C1)C1(C)CCC13OC3(CO)C2O (centres undefined)
Potency [1]: inactive | Potency [2]: inactive

CC1CCC2(O1)C(C)(C)CC(O[C@@H]1O[C@H](CO[C@@H]3OC[C@](O)(CO)[C@H]3O)[C@@H](O)[C@H](O)[C@H]1O)CC2(C)O (some centres undefined)
Potency [1]: inactive | Potency [2]: inactive

CNC(=O)O[C@H]1COc2ccc(N3CCN(C4COC4)CC3)cc2[C@@H]1NC(=O)c1ccc(F)cc1
Potency [1]: inactive | Potency [2]: inactive

C/C=C(\C)C(=O)O[C@@H](C)[C@H]1CC[C@]2(O)C3CCC4C[C@@H](OC5CC(OC)C(OC6CC(OC)C(OC7CC(OC)C(OC8OC(C)C(OC9OC(CO)C(O)C(O)C9O)C(OC)C8O)C(C)O7)C(C)O6)C(C)O5)CC[C@]4(C)C3[C@H](O)[C@@H](O)[C@]12C (some centres undefined)
outcome [1]: inactive [at 9.29 µM] | activity change, negative = cytotoxicity [2]: 2.39% [at 9.29 µM]

CC1=C2C3OC(=O)C(C)C3(O)CCC2(C)CCC1=O (centres undefined)
Potency [1]: inactive | Potency [2]: inactive

CC(=O)OC[C@]1(O)[C@H]2[C@H](OC(=O)CC(C)C)OC=C(CO[C@@H]3O[C@H](CO)[C@@H](O)[C@H](O)[C@H]3O)[C@H]2C[C@@H]1O
Potency [1]: inactive | Potency [2]: inactive

C=C1C(=O)O[C@H]2[C@H]1[C@@H](OC(=O)C(C)CO)C[C@@]1(C)[C@H](O)CCC(=O)[C@H]21 (some centres undefined)
Potency [1]: inactive | Potency [2]: inactive

CC12CCC3c4ccc(O)cc4CCC3C1CCC2OC1OC(C(=O)O)C(O)C(O)C1O (centres undefined)
Potency [1]: inactive | Potency [2]: inactive

Nc1ncnc2c1ncn2[C@H]1CCCO1
Potency [1]: inactive | Potency [2]: inactive

COc1c(C)c2c(c(O)c1C/C=C(\C)CC/C=C(\C)CCC(=O)O)C(=O)OC2
Potency [1]: inactive | Potency [2]: inactive

CCn1cc(C2=NOC(C(=O)Nc3c(C)n(C)n(-c4ccccc4)c3=O)C2)c(C)n1 (centres undefined)
Potency [1]: inactive | Potency [2]: inactive

CC(C)(C)NCC(O)COc1cccc2c1CCCC2=O (centres undefined)
Potency [1]: inactive | Potency [2]: inactive

CC(NC(=O)CC(=O)O)c1nc2ccccc2c(=O)[nH]1 (centres undefined)
Potency [1]: inactive | Potency [2]: inactive

CCC(NC(=O)CC(NC(=O)C(CO)NC(=O)C(CC)NC(=O)c1ccc[nH]1)c1ccccc1)C(=O)O (centres undefined)
Potency [1]: inactive | Potency [2]: inactive

CC1(C)CCC2(C(=O)OC3OC(COC4OC(CO)C(O)C(O)C4O)C(O)C(O)C3O)CCC3(C)C(=CCC4C5(C)CCC(O)C(C)(C(=O)O)C5CCC43C)C2C1O (centres undefined)
outcome [1]: inactive [at 9.29 µM] | outcome [2]: inactive [at 9.29 µM]

CCOC(=O)[C@H]1O[C@@H]1C(=O)N[C@@H](CC(C)C)C(=O)NCCC(C)C
Potency [1]: inactive | Potency [2]: inactive

C[C@@H]1C[C@H]2[C@@H]3CCC4=CC(=O)C=C[C@]4(C)[C@@]3(F)[C@@H](O)C[C@]2(C)[C@@]1(O)C(=O)COP(=O)(O)O
Potency [1]: inactive | Potency [2]: inactive

O=C(O[C@@H]1O[C@H](CO)[C@@H](O)[C@H](O)[C@H]1O)c1c(O)cc(O)cc1/C=C/c1ccccc1
Potency [1]: inactive | Potency [2]: inactive

C[C@@H]1O[C@@H](O[C@H]2[C@H](OC(=O)C34CCC5(C)C(=CCC6C7(C)CC(O)C(O[C@@H]8O[C@H](C(=O)O)[C@@H](O)[C@H](O)[C@H]8O)C(C)(C(=O)O)C7CCC65C)C3CC(C)(C)CC4O)O[C@H](C)[C@@H](O)[C@@H]2O)[C@H](O)[C@@H](O[C@@H]2OC[C@](O)(CO)[C@H]2O[C@@H]2O[C@H](CO)[C@@H](O)[C@H](O)[C@H]2O)[C@H]1O (some centres undefined)
outcome [1]: inactive [at 9.29 µM] | activity change, negative = cytotoxicity [2]: 5.75% [at 9.29 µM]

CC(C)=CCCC1(C)Oc2cc3c(c4c2C2C(O4)C(C)(O)CCC21)CN(C(CCC(=O)O)C(=O)O)C3=O (centres undefined)
Potency [1]: inactive | Potency [2]: inactive

CCOc1ccc(-c2ccc(Cn3c(CC(C)(C)C(=O)O)c(SC(C)(C)C)c4cc(OCc5ccc(C)cn5)ccc43)cc2)cn1
Potency [1]: inactive | Potency [2]: inactive

C=Cc1cc(O)cc2nc(-c3ccc(O)c(F)c3)oc12
Potency [1]: inactive | Potency [2]: inactive

O=C(c1ccc(C#Cc2cccc(F)c2)cn1)N1CC2CC2C1 (centres undefined)
Potency [1]: inactive | Potency [2]: inactive

COc1c2c(c(C)c3c1C(=O)OC3)O[C@@]1(C)C[C@@H](O)[C@]34O[C@](OC)(CC[C@]3(C)[C@H]1C2)OC4(C)C
Potency [1]: inactive | Potency [2]: inactive

CC(C#N)C(C)O[C@@H]1O[C@H](CO)[C@@H](O)[C@H](O)[C@H]1O (some centres undefined)
Potency [1]: inactive | Potency [2]: inactive

Cc1nc2c(-c3cnc(N)nc3)nc(N3CCOCC3)nc2n1C(C)C
Potency [1]: 259 nM (active) | Potency [2]: 259 nM (active)

CC(C)(O)/C=C1/C(=O)C(C)(C)C(=O)C(C)(C)C1(O)O[C@@H]1O[C@H](COC(=O)c2cc(O)c(O)c(O)c2)[C@@H](O)[C@H](O)[C@H]1O (some centres undefined)
Potency [1]: inactive | Potency [2]: inactive

CCC(C)/C=C(C)/C=C/C1=CC2=C(Cl)C(=O)C(C)(OC(C)=O)C(=O)C2=CN1CCCC(=O)O (centres undefined)
Potency [1]: inactive | Potency [2]: inactive

COc1ccc(C(O[C@@H]2O[C@H](CO)[C@@H](O)[C@H](O)[C@H]2O)C(CO)Oc2ccc(/C=C/CO)cc2OC)cc1O (some centres undefined)
Potency [1]: inactive | Potency [2]: inactive

CC(C)c1nc(N(C)S(C)(=O)=O)nc(-c2ccc(F)cc2)c1/C=C/[C@@H](O)C[C@@H](O)CC(=O)O
Potency [1]: inactive | Potency [2]: inactive

CC(=O)[C@@H]1CC[C@]2(C(=O)O)CC[C@]3(C)C(CCC4[C@@]5(C)CC[C@H](O)C(C)(C)C5CC[C@]43C)C12 (some centres undefined)
Potency [1]: inactive | Potency [2]: inactive

C[C@H]1CC[C@@]2(OC1)O[C@H]1CC3C4CC=C5C[C@H](O)C[C@@H](O[C@@H]6O[C@@H](C)[C@H](O)[C@@H](O)[C@H]6O[C@@H]6O[C@@H](C)[C@H](O)[C@@H](O)[C@H]6O)[C@]5(C)C4CC[C@]3(C)[C@H]1[C@@H]2C (some centres undefined)
Potency [1]: inactive | Potency [2]: inactive

C[C@@H]1O[C@@H](O[C@@H]2[C@@H](O)[C@@H](O)[C@H](O[C@@H]3[C@@H](O)[C@@H](O[C@]4(CO)O[C@H](CO)[C@@H](O)[C@@H]4OC(=O)/C=C/c4ccc(O)cc4)O[C@H](CO)[C@H]3OC(=O)/C=C/c3ccc(O)cc3)O[C@H]2C)[C@H](O)[C@H](O)[C@H]1O
outcome [1]: inactive [at 9.29 µM] | outcome [2]: inactive [at 9.29 µM]

CC1=CC(=O)CC(C)(CO[C@@H]2O[C@H](CO)[C@@H](O)[C@H](O)[C@H]2O)C1(O)/C=C/C(C)=C/C(=O)O (some centres undefined)
Potency [1]: inactive | Potency [2]: inactive

OC[C@H]1O[C@@H](OC(CCCCc2ccc(O)cc2)CCc2ccc(O)cc2)[C@H](O[C@@H]2OC[C@](O)(CO)[C@H]2O)[C@@H](O)[C@@H]1O (some centres undefined)
Potency [1]: inactive | Potency [2]: inactive

CCOc1nc2cccc(C(=O)OCc3oc(=O)oc3C)c2n1Cc1ccc(-c2ccccc2-c2noc(O)n2)cc1
Potency [1]: inactive | Potency [2]: inactive

O=C1NC(=Nc2ccccc2F)S/C1=C\c1ccc(C(=O)O)cc1
Potency [1]: inactive | Potency [2]: inactive

C=C1CC2[C@]3(C)C(=C(O)C(=O)[C@@]2(C)[C@]2(C(=O)OC)C(=O)C(C)OC(=O)[C@@]12C)C(C)(C)C(=O)CC3O (some centres undefined)
Potency [1]: inactive | Potency [2]: inactive

COC(=O)CC1(O)C(=O)Nc2ccccc21 (centres undefined)
Potency [1]: inactive | Potency [2]: inactive

C[C@H]1C[C@H]2[C@@H]3CCC4=CC(=O)C=C[C@]4(C)[C@@]3(F)[C@@H](O)C[C@]2(C)[C@@]1(O)C(=O)COP(=O)(O)O
Potency [1]: inactive | Potency [2]: inactive

COc1cc(C(O)C(CO)Oc2ccc(CCCO[C@@H]3O[C@@H](C)[C@H](O)[C@@H](O)[C@H]3O)cc2OC)ccc1O (some centres undefined)
Potency [1]: inactive | Potency [2]: inactive

O=C(O)c1cc(O[C@@H]2O[C@H](CO[C@@H]3OC[C@@H](O)[C@H](O)[C@H]3O)[C@@H](O)[C@H](O)[C@H]2O)c2ccccc2c1O
Potency [1]: inactive | Potency [2]: inactive

CC(/C=C/C1(O)C2(C)COC1(C)CC(=O)C2)O[C@@H]1O[C@H](CO)[C@@H](O)[C@H](O)[C@H]1O (some centres undefined)
Potency [1]: inactive | Potency [2]: inactive
